# Screens: PubChem BioAssay, The Scripps Research Institute Molecular Screening Center
# SRC1 TRFRET art: TR-FRET artefact, counter-screen to PPARgamma/SRC-1 agonist assay; TR-FRET ratio at 8 µM; 99,000 tested, 0.34% active; TR-FRET detection artefact counter-screen, emission ratio; active compounds read high; in the data active means TR-FRET ratio above about 2300
# TR-FRET SRC-2 ct: TR-FRET artefact, counter-screen to PPARgamma/SRC-2 agonist assay; active compounds read high; TR-FRET ratio at 8 µM; 200,000 tested, 0.4% active; in the data active means TR-FRET ratio above about 2000
# SRC3 TRFRET art: counter-screen for PPARgamma SRC-3 recruitment agonists: TR-FRET artefact. PPARgamma/SRC-3 format; active compounds read high. TR-FRET ratio at 8 µM. 99,000 tested, 0.39% active. AID 1048; in the data active means TR-FRET ratio above about 2000
# PPARg SRC-1 ag: PPARgamma-driven SRC-1 recruitment agonism | P37231 | PPARgamma-SRC-1 coactivator recruitment biochemical assay | activation, % at 8 µM | 200,000 tested, 0.41% active; in the data active means activation above about 19%;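 further: 0% = DMSO and 100% = reference agonist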
# Target sequence (P37231 whole entry, looked up): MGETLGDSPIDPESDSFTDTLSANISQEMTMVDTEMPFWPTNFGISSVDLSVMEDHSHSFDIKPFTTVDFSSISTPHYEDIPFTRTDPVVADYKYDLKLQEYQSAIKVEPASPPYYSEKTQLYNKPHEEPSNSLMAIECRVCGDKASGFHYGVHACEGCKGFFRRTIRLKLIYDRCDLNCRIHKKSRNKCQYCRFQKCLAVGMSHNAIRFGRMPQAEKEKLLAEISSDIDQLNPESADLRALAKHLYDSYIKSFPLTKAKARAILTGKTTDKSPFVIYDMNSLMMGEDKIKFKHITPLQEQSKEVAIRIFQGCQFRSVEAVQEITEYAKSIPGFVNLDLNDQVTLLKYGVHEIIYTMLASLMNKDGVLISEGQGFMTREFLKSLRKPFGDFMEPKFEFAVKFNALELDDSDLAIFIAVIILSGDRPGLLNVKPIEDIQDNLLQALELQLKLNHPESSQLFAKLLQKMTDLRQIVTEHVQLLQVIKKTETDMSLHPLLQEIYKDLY
# PPARg SRC3 recr: agonists of human PPARgamma SRC-3 coactivator recruitment. biochemical PPARgamma/SRC-3 coactivator recruitment assay. activation, % at 8 µM. 200,000 tested, 0.26% active; in the data active means activation above about 23%;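 further: 0% = DMSO and 100% = reference agonist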
# PPARg SRC2 recr: PPARgamma-driven SRC-2 recruitment agonism | PPARgamma LBD-SRC-2 recruitment, biochemical | activation, % at 8 µM | 200,000 tested, 0.34% active;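 further: 0% = vehicle and 100% = reference agonist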
# PPARg SRC2 ag: human PPARgamma SRC-2 recruitment agonism, confirmation; shares compounds with PPARg SRC3 recr; biochemical SRC-2 recruitment by PPARgamma; activation, % at 8 µM; 790 tested, 52% active; AID 1297;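 further: 0% = vehicle alone and 100% = reference agonist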
# PPARg SRC1 conf: human PPARgamma SRC-1 recruitment agonism, confirmation; shares compounds with PPARg SRC3 recr; PPARgamma–SRC-1 coactivator recruitment biochemical assay; activation, % at 8 µM; 790 tested, 43% active; in the data active means activation above about 20%;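 further: 0% = vehicle wells and 100% = reference agonist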
# PPARg SRC3 conf: human PPARgamma SRC-3 recruitment agonism, confirmation. shares compounds with PPARg SRC3 recr. biochemical PPARgamma-SRC-3 coactivator recruitment, agonist mode. activation, % at 8 µM. 790 tested, 29% active. AID 1301; in the data active means activation above about 24%;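 further: 0% = vehicle wells and 100% = reference agonist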
# The depositor's hits bear a star; . = not tested or not shown. Most compounds without a hit are left out; they make up all but 0.9% or so of the library. Unless noted, no stated cut-off is given here; in the data, active means activation above about 22%; inactive means the rest.
SMILES,SRC1 TRFRET art,TR-FRET SRC-2 ct,SRC3 TRFRET art,PPARg SRC-1 ag,PPARg SRC3 recr,PPARg SRC2 recr,PPARg SRC2 ag,PPARg SRC1 conf,PPARg SRC3 conf
Cn1c(=O)cc(OCCCC(=O)N2CCN(c3ccccc3)CC2)c2ccccc21,.,1446,.,4,3,10,.,.,.
CCCCc1ccc(NC(=O)C(=O)NCCN2CCN(Cc3ccc([N+](=O)[O-])cc3)CC2)cc1,2022,1519,1516,14,0,4,.,.,.
CCOC(=O)C1=C(C)OC(N)=C(C#N)C1c1cc(C)sc1C (stereo not given),.,1603,.,-6,-6,4,.,.,.
S=c1[nH]nc(-c2ccco2)n1-c1ccc(Cl)cc1,2279,1660,2067*,16,18,23*,18,9,11
COc1cc2c(cc1OC)C1=NC(=O)CN1C(SCc1ccccc1C)=N2,.,1965,.,14,21,27*,28*,18,19
COc1ccc(Nc2ccc3c(c2)=NC2(CCCCC2)[N+]=3[O-])cc1,.,2020*,.,24*,28*,19,15,15,10
S=c1[nH]ncn2c1cc1oc3ccccc3c12,2955*,2319*,2852*,31*,28*,37*,5,-2,4
CC(=O)c1nc(N2C(=O)CC(Cc3cccc(C)c3)C2=O)sc1C (stereo not given),.,1783,.,20*,20,10,10,8,7
COc1ccc(CSc2nc3ccccc3c(=O)n2CCCN2CCOCC2)cc1F,1950,1715,1904,7,0,12,.,.,.
CCOc1ccc(C2C(C#N)=C(N)SC(N)=C2C#N)c(OCC)c1,.,1849,.,27*,17,4,7,4,4
CCOC(=O)c1sc(C)c2c1NC1(CCCCC1)NC2=O,.,1524,.,3,2,2,.,.,.
Cc1ccccc1N1C(=O)CC(Sc2nnc(-c3ccccc3)o2)C1=O (stereo not given),.,1855,.,42*,57*,43*,48*,36*,31*
COc1ccccc1C1CC(c2ccccc2)=NN1C(=S)Nc1ccccc1 (stereo not given),3073*,2595*,2517*,43*,23*,37*,70*,51*,44*
O=C(Nc1cc(SCC(O)CO)cc([N+](=O)[O-])c1)c1ccc(-n2cnnn2)cc1 (stereo not given),1703,1611,1435,62*,28*,59*,10,3,3
Cc1ccc2cc(C#N)c(N3CCCN(C(=O)C4CCCO4)CC3)nc2c1 (stereo not given),.,1481,.,-2,-4,1,.,.,.
CC(=O)Nc1ccc(Nc2nc(Cl)nc(Nc3ccc(NC(C)=O)cc3)n2)cc1,1651,1395,1482,3,3,1,.,.,.
CCCCCn1c(CN2CCN(C(=O)OCC)CC2)nc2c1c(=O)n(C)c(=O)n2C,.,1465,.,-8,8,5,.,.,.
CCCc1cc(=O)[nH]c(SCC(=O)N(C)Cc2ccccc2)n1,.,1409,.,3,5,9,.,.,.
CN(c1ccccc1)S(=O)(=O)c1cccc(NC(=O)CCN2C(=O)C3CCCCC3C2=O)c1 (stereo not given),1666,1401,1622,2,1,-5,.,.,.
Cc1ccc(CSc2nc3ncccc3[nH]2)cc1,.,1846,.,11,16,25*,18,16,10
O=C(CCNC(=O)Cn1ccc2ccccc2c1=O)NCc1ccc(F)cc1Cl,1791,1453,1742,-3,1,4,.,.,.
CCOc1cc(/C=N/NC(=O)c2ccc(O)cc2)ccc1Oc1nc(Cl)ncc1F,2558*,1608,1632,13,5,9,.,.,.
Cc1cccc(N=C2NC(=O)S/C2=C\c2ccco2)c1,2337*,1634,1601,22*,-1,13,6,9,4
O=C(CSc1nc2c(c(=O)[nH]1)CCC2)Nc1cccc(Cl)c1,.,1428,.,5,-14,-5,.,.,.
CCS(=O)(=O)c1ccc2c(c1)N(S(=O)(=O)c1ccc(Cl)cc1)CC(C(=O)O)O2 (stereo not given),1889,1405,1448,8,1,-4,.,.,.
SMILES,SRC1 TRFRET art,TR-FRET SRC-2 ct,SRC3 TRFRET art,PPARg SRC-1 ag,PPARg SRC3 recr,PPARg SRC2 recr,PPARg SRC2 ag,PPARg SRC1 conf,PPARg SRC3 conf
O=C(CSc1ncnc2c1oc1ccccc12)NCc1ccco1,.,3393*,.,92*,107*,92*,65*,47*,44*
COC(=O)c1ccccc1NC(=O)NCc1ccncc1,1694,1477,1274,2,-1,3,.,.,.
COc1ccc(S(=O)(=O)N2CCC(N3CCN(Cc4ccccc4)CC3)CC2)cc1,1599,1489,1572,-3,-4,-3,.,.,.
C=CCNC(=O)/C(C#N)=C/c1ccc(OS(=O)(=O)c2ccc(C)cc2)c(OC)c1,1618,1621,1351,3,1,-3,.,.,.
N#Cc1c(Cl)nc(SCc2ccccc2)nc1-c1ccccc1,.,2883*,.,59*,70*,67*,80*,65*,54*
Cc1cc(C)c2cc(C#N)c(N3CCCN(S(=O)(=O)c4ccccc4)CC3)nc2c1,.,1481,.,-1,4,2,.,.,.
CC[n+]1ccc(/C=C/c2ccc(N(C)C)cc2)c2ccccc21,4146*,4436*,4546*,149*,125*,109*,160*,119*,105*
CC(C)/C(=N\NS(=O)(=O)c1ccc(Br)cc1)c1cccs1,1998,1629,1522,4,-4,-8,.,.,.
Cc1ccccc1-c1ccc(C=Nc2c(C)n(C)n(-c3ccccc3)c2=O)o1,.,2051*,.,24*,20,35*,24*,19,17
COc1ccccc1C(=O)OCCNC(=O)Cn1cnc2c1c(=O)n(C)c(=O)n2C,1917,1384,1555,4,4,-5,.,.,.
CCOC(=O)c1[nH]c2ccc(C)cc2c1N,2128,1458,1835,3,6,10,.,.,.
O=C(CSc1nc2ccccc2c(=O)n1-c1ccc(F)c(Cl)c1)Nc1cccc(S(=O)(=O)N2CCOCC2)c1,2035,1756,1729,-3,5,8,.,.,.
CCOC(=O)c1c(NC(=O)CSc2nnc(Cc3ccccc3)o2)sc(C(C)=O)c1C,.,2328*,.,16,44*,36*,20,13,15
COCCn1c(Cc2cccn2C)nnc1SCC(=O)NCc1ccc2c(c1)OCO2,2024,1661,1679,-2,-1,-2,.,.,.
CC(=O)Nc1c(O)nc(SCC(=O)Nc2cccc(C)c2)[nH]c1=O,.,1625,.,-1,2,0,.,.,.
Cn1c(=O)cc(SCC(=O)N2CCOCC2)c2ccc(Cl)cc21,.,2895*,.,61*,83*,62*,29*,18,20
COc1c(C)cccc1C(=O)NC(=S)Nc1cccc2nsnc12,2682*,2472*,2881*,39*,36*,30*,90*,71*,60*
COc1ccc(-c2nn(CC(=O)Nc3ccc(Cl)c(Cl)c3)c(=O)c3ccccc23)cc1,.,2357*,.,19*,22,-3,11,13,8
COC(=O)c1sccc1-c1ccc(/C=N/OC(=O)c2ccccc2)o1,.,2291*,.,31*,47*,56*,56*,49*,40*
O=C(Nc1nc2c(s1)COc1ccccc1-2)c1cccs1,.,2118*,.,19,15,27*,41*,32*,28*
